PubChem BioAssay AID1527 (The Scripps Research Institute Molecular Screening Center, 2009)
About 2,600 (0.9%) of roughly 290,000 compounds were called active. This is one part of a sample in which actives are shown more often than they occur. Unmarked numbers belong to inactive results.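 The calls were made as follows: active = inhibition above the mean of all tested compounds plus 3 SD, cutoff set per screening run (cut at about 7.5% in these data); inactive = the rest.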

Each compound was assayed on VIM-2 metallo-beta-lactamase (Pseudomonas aeruginosa) (assay: inhibition of VIM-2 nitrocefin hydrolysis – biochemical, epi-absorbance readout, Pseudomonas aeruginosa enzyme, primary screen (AID 1527;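 also: red hydrolysis product quenches plate fluorescence so inhibitors raise well fluorescence; 0% = enzyme with DMSO and 100% = DMSO without enzyme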)). Conditions: purified VIM-2, nitrocefin hydrolysis, epi-absorbance fluorescence; at 5.6 µM; stronger effect = higher value.

Row | Structure (SMILES) | inhibition
1 | Cc1ccc(Oc2ccc3c(c2)C(=O)N(c2cccc4cccnc24)C3=O)cc1 | 30.9% (active)
2 | CN1CCN(Cc2c(C(=O)N3CCc4ccccc4C3)nc3ccc(Cl)cn23)CC1 | 1.36%
3 | CCn1ccnc1CNC(=O)CC1C(=O)NCCN1Cc1ccc(F)cc1Cl (centres undefined) | -4.36%
4 | COc1ccc(S(=O)(=O)N2CCN(C(=O)N(C)C)C2C)cc1 (centres undefined) | -2.86%
5 | CCOC(=O)C1(c2ccccc2)NC(c2ccc(N(C)C)cc2)C2C(=O)N(C)C(=O)C21 (centres undefined) | -1.25%
6 | CCc1cc(=O)oc2cc(C)cc(OCC(=O)N3CCC[C@@H]3C(=O)O)c12 | 14.5% (active)
7 | CC1CCN(C2=NC(=O)/C(=C/c3ccc(O)cc3)S2)CC1 | 1.8%
8 | CCCc1nn2c(=O)cc(CSCC(=O)Nc3cccc(C)c3)nc2s1 | 0.24%
9 | CCCCc1cc(=O)oc2c(C)c(OCC(=O)N3CCC(C(N)=O)CC3)ccc12 | -1.28%
10 | COCCNc1cc(NCCOC)c([N+](=O)[O-])cc1[N+](=O)[O-] | -3.48%
11 | COc1ccc(-c2nn3c(-c4ccccc4)nnc3s2)cc1OC | 14.4% (active)
12 | Cc1cc(NC(C)C)n2c(nc3ccccc32)c1C#N | 6.91%
13 | Cc1c(OC(C)C(=O)N[C@@H](Cc2ccccc2)C(=O)O)ccc2c3c(c(=O)oc12)CCCC3 (some centres undefined) | 6.52%
14 | O=C(Nn1c(SCc2ccc([N+](=O)[O-])cc2)nc2ccccc2c1=O)c1ccc(F)cc1 | 1.03%
15 | CCc1cc(C(=O)c2ccc(OC)cc2)c(NC(=O)CN2CCN(C)CC2)s1 | 7.76% (active)
16 | Nc1nc(SCc2cccc(Br)c2)n[nH]1 | -2.53%
17 | CN(C)CCNc1ccc(-c2n[nH]c(=O)c3ccccc23)cc1[N+](=O)[O-] | 78.8% (active)
18 | Cc1ccc(N(CC(=O)NCC2CCCO2)C(=O)CNS(=O)(=O)c2ccc(Cl)cc2)cc1 (centres undefined) | -3.97%
19 | CN(C)c1cc(-c2ccc(F)cc2)oc(=O)c1Cl | -0.81%
20 | FC(F)(F)c1nnc2c3ccccc3c(Cl)nn12 | 4.08%
21 | O=C(NCC(=O)N1CCN(c2ncc(C(F)(F)F)cc2Cl)CC1)c1ccc(Br)o1 | 0.82%
22 | COc1ccccc1CCNS(=O)(=O)c1cc2c3c(c1)C(C)C(=O)N3CCC2 (centres undefined) | 1.4%
23 | O=C(/C=C/c1cccc(C(F)(F)F)c1)N1CCN(c2ccccn2)CC1 | -1.71%
24 | COc1cccc(N(C(=O)c2snc(C(N)=O)c2N)C(C(=O)NCC2CCCO2)c2c[nH]c3ccccc23)c1 (centres undefined) | -0.46%

Row | Structure (SMILES) | inhibition
25 | CCOc1ccc2[nH]c(C(=O)N/N=C/c3cccc(OC)c3OC)cc2c1 | -0.14%
26 | O=C(CNC(=O)OCc1ccccc1)Oc1cc2oc(=O)cc(-c3ccccc3)c2cc1Cl | 2.38%
27 | CC1CCCC(C)N1CCCNC(=O)c1cc2c(=O)n(C)c3ccccc3c2n1C (centres undefined) | 21.7% (active)
28 | Cc1cccn2c(=O)c(C=O)c(Nc3ccc(S(N)(=O)=O)cc3)nc12 | 19.5% (active)
29 | CCN(CC)c1ccc(NC(=O)CCc2nnc3ccc(N4CCCCC4)nn23)c(C)c1 | -1.16%
30 | CN1C(=O)/C(=C\c2cc(Br)cs2)c2ccccc21 | 0.8%
31 | Cc1ccccc1C(=O)NC(=S)NC1CC1 | -2.76%
32 | Cc1ccccc1NC(=O)C1CCCN(C(=O)NCc2ccccc2)C1 (centres undefined) | -2.35%
33 | O=C(COc1ccc2c3c(c(=O)oc2c1)CCC3)NC1CCCCC1 | -1.01%
34 | COC(=O)c1ccccc1N=Nc1c(C)[nH][nH]c1=O | 8.28% (active)
35 | Cc1nc(N)nc(SCc2ccc([N+](=O)[O-])cc2)c1N | -0.52%
36 | Cn1c(C(=O)N2CCC(C(N)=O)CC2)cc2c(=O)n(C)c3ccccc3c21 | 2.96%
37 | O=C(COc1ccc2c3c(c(=O)oc2c1)CCCC3)NCC(O)c1ccccc1 (centres undefined) | 6.2%
38 | O=C(c1ccco1)N1CCN(C(=O)c2cc(-c3ccccc3F)no2)CC1 | -2.41%
39 | CC1CCN(CCCn2c(SCC(=O)NC3CCCC3)nc3ccccc3c2=O)CC1 | -1.12%
40 | CC(C)c1ccc(OCC(O)CN2CCN(c3ccccn3)CC2)cc1 (centres undefined) | -3.55%
41 | Cc1ccc(Nc2c3c(nc4ccccc24)CCC3)cc1 | 5.26%
42 | CN1CCN(c2ccc(NC(=O)c3ccccc3)cc2)CC1 | 5.59%
43 | Cc1[nH]n(-c2ccccc2)c(=O)c1N=Nc1ccccc1C(=O)N1CCCCC1 | -0.74%
44 | COc1ccccc1C(=O)Nc1ccnn1C1CCN(C(=O)C(C)(C)C)CC1 | -0.24%
45 | COc1ccc(CCNC(=O)CCn2c(=O)c3ccccc3n(CC(=O)NCC3CCCO3)c2=O)cc1OC (centres undefined) | -1.51%
46 | Cc1ccccc1-n1cc(CNC(=O)C2CCC(=O)N(C3CC3)C2)cn1 (centres undefined) | -2.92%
47 | Nc1nnc2c(C(F)(F)F)nc3ccccc3n12 | 14.8% (active)
48 | CCOc1cccc(-c2nn3c(-c4ccccn4)nnc3s2)c1 | 1.31%

Row | Structure (SMILES) | inhibition
49 | O=[N+]([O-])c1ccccc1/C=C/CN1CCCC(CO)C1 (centres undefined) | -0.68%
50 | CCCCNC(=O)c1ccccc1NC(=O)C1=C(C)OCCS1 | -1.59%
51 | CCOC(=O)C1=C(O)/C(=C/c2ccc(OCC(=O)Nc3ccc(C)cc3)cc2)N=C1C | -1.99%
52 | COc1ccccc1C(=O)NNC(=O)CCN1C(=O)/C(=C\c2ccccc2)SC1=S | -3.54%
53 | CC(NS(=O)(=O)c1ccccc1)c1n[nH]c(=S)n1-c1ccccc1 (centres undefined) | 14.9% (active)
54 | C=CCNC(=S)NNC(=O)c1cc(Cl)ccc1OC | -5.71%
55 | COCCCNC(=S)NNC(=O)C(O)(c1ccccc1)c1ccccc1 | 2.9%
56 | O=C1/C(=C/c2ccc3c(c2)OCO3)Oc2cc(OCC(=O)N3CC(O)C[C@H]3C(=O)O)ccc21 (some centres undefined) | -0.7%
57 | COc1cccc(/C=C2\Sc3ccc(C(=O)NCC4CCCO4)cc3N(C)C2=O)c1 (centres undefined) | 2.03%
58 | Cc1nc(N=C(N)N)nc2c(C)cccc12 | 8.56% (active)
59 | CN(C)c1ccc(CNC2C3CC4CC(C3)CC2C4)cc1 (centres undefined) | -1.88%
60 | COc1ccccc1NC(=O)CCN1CCN(c2ccc(Cl)cc2)CC1 | 0.08%
61 | Cc1ccccc1-c1n[nH]c(=S)n1C | 2.67%
62 | Cn1c(=O)c2c(nc(N3CCOCC3)n2CCNC2=NCCC2)n(C)c1=O | 16% (active)
63 | CCN(CC)CCCNC(=O)COc1ccc2oc3c(c2c1)CCCC3 | -0.12%
64 | Cc1nccc(-c2ccc(-n3c(C)ccc3C)cc2)n1 | -2.42%
65 | COc1ccc(CCn2c(=N)c(C(=O)NCC3CCCO3)cc3c(=O)n4cccc(C)c4nc32)cc1OC (centres undefined) | 16.1% (active)
66 | COc1ccccc1NC(=O)C1CCN(C(=O)c2ccc(C(C)(C)C)cc2)CC1 | -0.92%
67 | CC(C)[C@H](NC(=O)N1CC(=O)Nc2ccccc21)C(=O)N[C@@H](Cc1c[nH]c2ccccc12)C(=O)O | -2.42%
68 | CN(C)c1ccnc2sc(C(=O)c3ccccc3)c(N)c12 | -2.05%
69 | COc1cc(/C=C2\SC(=O)NC2=O)ccc1OCc1ccc(Cl)nc1 | -1.77%
70 | CCOc1ccc(NC(=O)CN2CCN(CC(=O)Nc3ccc(OC)cc3)CC2)cc1 | 0.38%
71 | CCOc1cc(/C=C2\SC(N3CCCC(C)C3)=NC2=O)ccc1O (centres undefined) | 14.7% (active)
72 | CCN(CC)CCOc1ccc2c(c1)C(=NNC(=O)c1ccccn1)c1cc(OCCN(CC)CC)ccc1-2 | 29.9% (active)

Row | Structure (SMILES) | inhibition
73 | Cc1cc(Cl)c2oc(C(=O)NC(C)c3ccncn3)c(C)c2c1 (centres undefined) | -1.68%
74 | C/C(N)=C(/C#N)C(=O)COC(=O)C1=NN(c2ccccc2)C(=O)CC1 | -2.51%
75 | O=c1[nH]c2c(c(=O)n1Cc1ccccc1)CCC2 | -3.01%
76 | COc1cc(/C=C2/SC(=S)N(Cc3ccccc3)C2=O)cc(OC)c1O | 7.8% (active)
77 | O=C1c2ccccc2C(=O)N1c1cccc2ccccc12 | -0.93%
78 | CCN(CC)CCNc1ccc(Cl)cc1[N+](=O)[O-] | 0.16%
79 | C=CCn1c(SCc2ccc(C(=O)NCCO)cc2)nc2ccccc2c1=O | 9.03% (active)
80 | CCOC(=O)N1CCN(Cc2nnc(-c3ccccc3Cl)o2)CC1 | -1.67%
81 | NC(=O)c1cc2ccccc2o/c1=N/NC(=O)c1cccc(F)c1 | -3.88%
82 | C[C@@H](Nc1nc(-c2ccccc2)nc2c1oc1ccccc12)C(=O)O | -1.13%
83 | Cc1ccc(C2CCN(C(=S)Nc3cccc(Cl)c3)C2)cc1 (centres undefined) | -1.21%
84 | NS(=O)(=O)c1ccc(NC(=O)COC(=O)c2c3c(nc4ccccc24)/C(=C\c2ccc4c(c2)OCO4)CCC3)cc1 | 23.9% (active)
85 | O=C(Nc1ccc(-n2ccnc2P(=O)(O)c2ccccc2)cc1)c1ccccc1Br | 21.4% (active)
86 | CCOc1ccccc1-c1nc(CN2CCC(C(=O)N3CCOCC3)CC2)c(C)o1 | -1.39%
87 | O=C1Nc2ccccc2/C1=C/c1ccnc2ccccc12 | 8.11% (active)
88 | COc1ccc(OCC(=O)NCCS(=O)(=O)N2CCN(c3ccc(F)cc3)CC2)cc1 | -1.58%
89 | Cc1nn2c3cc(N4CCOCC4)ccc3nc2c2ccccc12 | 10.9% (active)
90 | Nc1cc(N)nc(SCc2cccc(F)c2)n1 | 3.79%
91 | CN(Cc1ccco1)S(=O)(=O)c1nnc(NC(=O)c2ccccc2)s1 | -2.48%
92 | CCOC(=O)N1CCC(N2Cc3cccc(C(=O)Nc4ccc(S(=O)(=O)N(CC)CC)cc4)c3C2=O)CC1 | 1.9%
93 | COc1ccc(S(=O)(=O)NC(C)C(=O)NCc2ccncc2)cc1Cl (centres undefined) | -2.14%
94 | O=C(O)c1ccc2c3c(cccc13)C(=O)N(OS(=O)(=O)c1ccccc1)C2=O | 0.17%
